The values that follow come from PubChem BioAssay AID1211 (NMMLSC, 2008).

Molecules are shown by their SMILES. The source made the active and inactive calls. No rule for the calls is given here.

This assay has as its target Estrogen receptor (Homo sapiens) (UniProt P03372). Put plainly: displacement of fluorescent estrogen from ERalpha – cell-based, Cos7 ERalpha-GFP, flow cytometry, primary screen (AID 1211).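 Also: 0% = DMSO vehicle wells and 100% = no E2-Alexa633 signal left.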 The conditions noted are these: fluorescent ligand competition, stronger effect = higher value. (In general: Flow cytometry measures light scatter and fluorescence of single cells or particles in a stream.)

Estrogen receptor (Homo sapiens), sequence (P03372 whole entry, looked up): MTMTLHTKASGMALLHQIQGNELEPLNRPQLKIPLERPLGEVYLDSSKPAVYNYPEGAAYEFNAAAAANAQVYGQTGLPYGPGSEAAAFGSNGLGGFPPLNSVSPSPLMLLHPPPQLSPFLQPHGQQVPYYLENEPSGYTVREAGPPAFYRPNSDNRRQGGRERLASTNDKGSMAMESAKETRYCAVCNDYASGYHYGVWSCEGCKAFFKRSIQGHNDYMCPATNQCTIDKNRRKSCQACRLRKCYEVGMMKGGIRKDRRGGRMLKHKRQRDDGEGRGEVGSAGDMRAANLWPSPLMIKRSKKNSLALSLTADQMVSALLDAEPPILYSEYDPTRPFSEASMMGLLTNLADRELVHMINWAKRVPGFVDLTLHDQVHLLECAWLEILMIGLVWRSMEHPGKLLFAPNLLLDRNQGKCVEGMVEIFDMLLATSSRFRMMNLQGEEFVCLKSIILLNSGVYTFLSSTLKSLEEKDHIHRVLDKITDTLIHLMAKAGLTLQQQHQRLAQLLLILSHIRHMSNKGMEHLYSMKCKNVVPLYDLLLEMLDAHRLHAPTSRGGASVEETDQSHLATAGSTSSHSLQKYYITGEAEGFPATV

As for `N=C1C(c2nc3ccccc3[nH]2)=C(O)CN1c1ccc(CC(=O)O)cc1`, the inhibition of ligand binding runs as follows: (at 10 µM) 45% (active); (binding inhibition, at 0.1 µM) 96%.

As to `C=CCn1c(=O)c(C#N)cc2c(=O)n3ccccc3nc21`, the inhibition of ligand binding is 38% (inactive) (at 10 µM) and 42% (binding inhibition, at 0.1 µM).

On to `CCOc1ccc(Nc2oc(-c3ccccc3Cl)nc2C#N)cc1`, for which the inhibition of ligand binding is, setting by setting: (at 10 µM) 29% (inactive); (binding inhibition, at 0.1 µM) 35%.

As for `Cc1nc2ccccc2c(=O)n1/N=C/c1c(O)ccc2oc3c(c12)CCCC3`, the inhibition of ligand binding was 48% (inactive) (at 10 µM) and 52% (binding inhibition, at 0.1 µM).

Take `Cc1noc(C)c1S(=O)(=O)N(CC(=O)O)c1ccc2c(c1)OCO2`: the inhibition of ligand binding reads like this: (at 10 µM) 0% (inactive); (binding inhibition, at 0.1 µM) 3%.

For `CC1CCCN(c2nc3c(c(=O)[nH]c(=O)n3C)n2Cc2ccccc2Cl)C1` (configuration not stated), the inhibition of ligand binding reads like this: (at 10 µM) 33% (inactive); (binding inhibition, at 0.1 µM) 58%.

Consider `COc1ccc(Cl)cc1NC(=O)c1ocnc1C`, for which the inhibition of ligand binding is 21% (inactive) (at 10 µM) and 3% (binding inhibition, at 0.1 µM).

In the case of `O=C1c2ccccc2NC(c2ccc(O)cc2)N1/N=C/c1ccc(O)cc1` (configuration not stated), the inhibition of ligand binding was 32% (inactive) (at 10 µM) and 65% (binding inhibition, at 0.1 µM).

In the case of `O=C(O)c1cc(-c2ccco2)nc2ccc(Br)cc12`, the inhibition of ligand binding reads like this: (at 10 µM) 21% (inactive); (binding inhibition, at 0.1 µM) 39%.

With `Nc1ccc2nc(CN3CCOCC3)[nH]c2c1`, the inhibition of ligand binding by setting is: (at 10 µM) 42% (inactive); (binding inhibition, at 0.1 µM) 41%.

As for `COc1ccc(/C=N/NC(=O)c2nc(-c3ccccc3)n(-c3ccccc3)n2)c(O)c1`, the inhibition of ligand binding reads like this: (at 10 µM) 41% (inactive); (binding inhibition, at 0.1 µM) 52%.

On to `CN(C)C(=O)c1ccc2c(c1)C1C3CCC(C3)C1C(c1ccccc1)N2` (configuration not stated), for which the inhibition of ligand binding runs as follows: (at 10 µM) 0% (inactive); (binding inhibition, at 0.1 µM) 24%.

As for `Oc1cccc(-c2nc3ccc4ccccc4c3c3c2CCC3)c1`, the inhibition of ligand binding (at 10 µM) was 33% (inactive) and the inhibition of ligand binding (binding inhibition, at 0.1 µM) is 21%.

As to `COc1cc2c(cc1O)C(Cc1ccc(O)cc1)NCC2` (configuration not stated), the inhibition of ligand binding runs as follows: (at 10 µM) 34% (inactive); (binding inhibition, at 0.1 µM) 8%.

Consider `CC(=O)Nc1ccc(N=Cc2nc(-c3ccc(C)cc3)oc2O)cc1`, for which the inhibition of ligand binding reads like this: (at 10 µM) 29% (inactive); (binding inhibition, at 0.1 µM) 60%.

Regarding `COc1cc(C2Nc3c(F)cccc3C3C=CCC32)cc(Br)c1OC` (configuration not stated), the inhibition of ligand binding is 10% (inactive) (at 10 µM) and 20% (binding inhibition, at 0.1 µM).

Turning to `COc1ccc(Cc2nnc(NC(=O)Cc3cccs3)s2)cc1`, the inhibition of ligand binding reads like this: (at 10 µM) 47% (inactive); (binding inhibition, at 0.1 µM) 47%.

Turning to `Cc1ccc(S(=O)(=O)Cc2ccc(C(=O)N3CCc4ccccc4C3)o2)cc1`, the inhibition of ligand binding (at 10 µM) was 54% (inactive) and the inhibition of ligand binding (binding inhibition, at 0.1 µM) worked out at 57%.

With `CCc1ccc(NC(=O)c2noc3c2CCC3)cc1`, the inhibition of ligand binding (at 10 µM) is 2% (inactive) and the inhibition of ligand binding (binding inhibition, at 0.1 µM) is 9%.

With `O=C(O)c1ccc(NS(=O)(=O)c2ccc3c(c2)C2C=CCC2C(c2ccccc2F)N3)cc1` (configuration not stated), the inhibition of ligand binding is, setting by setting: (at 10 µM) 62% (inactive); (binding inhibition, at 0.1 µM) 5%.

As to `O=C(CSc1nnc(SCC(=O)c2ccco2)s1)c1ccco1`, the inhibition of ligand binding was 14% (inactive) (at 10 µM) and 28% (binding inhibition, at 0.1 µM).

For `O=C(NCc1ccco1)c1cc2ccc(O)cc2oc1=O`, the inhibition of ligand binding is, setting by setting: (at 10 µM) 5% (inactive); (binding inhibition, at 0.1 µM) 46%.

As for `C[C@]12CC[C@@H]3c4ccc(O)cc4[C@@H](O)C[C@H]3[C@@H]1CC[C@@H]2O`, the inhibition of ligand binding was 64% (active) (at 10 µM) and 78% (binding inhibition, at 0.1 µM).

Consider `CN1C(=O)CC(C(=O)O)SC1=Nc1cc(Cl)c(O)c(Cl)c1` (configuration not stated), for which the inhibition of ligand binding (at 10 µM) is 17% (inactive) and the inhibition of ligand binding (binding inhibition, at 0.1 µM) turned out to be 51%.

With `Cc1ccc(-c2n[nH]c(=S)n2/N=C/C=C\c2ccccc2[N+](=O)[O-])cc1`, the inhibition of ligand binding is 40% (inactive) (at 10 µM) and 57% (binding inhibition, at 0.1 µM).

With `COC(=O)c1ccc(CC(=O)c2c(C)cc(O)cc2O)o1`, the inhibition of ligand binding by setting is: (at 10 µM) 34% (inactive); (binding inhibition, at 0.1 µM) 43%.

On to `CCOc1ccc(N=C2NC(=O)S/C2=C\c2ccc(OC)cc2)cc1`, for which the inhibition of ligand binding was 39% (inactive) (at 10 µM) and 26% (binding inhibition, at 0.1 µM).

`COCCOC(=O)c1[nH]c2c(c1C)C(=O)CC(c1ccco1)C2` (configuration not stated): the inhibition of ligand binding is 2% (inactive) (at 10 µM) and 8% (binding inhibition, at 0.1 µM).

Regarding `O=C(CSc1nc2ccccc2c(=O)[nH]1)c1ccc(O)c(O)c1`, the inhibition of ligand binding runs as follows: (at 10 µM) 14% (inactive); (binding inhibition, at 0.1 µM) 5%.

For `Cc1ccc(Oc2cc(N3CCOCC3)nc(-c3ccccc3)n2)cc1`, the inhibition of ligand binding was 13% (active) (at 10 µM) and 66% (binding inhibition, at 0.1 µM).

Regarding `Oc1c(Cl)cc(Cl)cc1Sc1cc(Cl)cc(Cl)c1O`, the inhibition of ligand binding was 37% (inactive) (at 10 µM) and 28% (binding inhibition, at 0.1 µM).

For the molecule `Cc1nc2sccn2c1-c1nc(-c2cc3ccccc3o2)cs1`, the inhibition of ligand binding is, setting by setting: (at 10 µM) 4% (inactive); (binding inhibition, at 0.1 µM) 22%.

Regarding `O=c1oc2ccccc2cc1-c1ccc(O)cc1O`, the inhibition of ligand binding is 33% (inactive) (at 10 µM) and 18% (binding inhibition, at 0.1 µM).

As for `CCOC(=O)Cc1csc(NC(=O)Cc2cccs2)n1`, the inhibition of ligand binding by setting is: (at 10 µM) 28% (inactive); (binding inhibition, at 0.1 µM) 12%.

Regarding `CC(=O)c1ccc(NCC(=O)N2CCN(c3ccccc3)CC2)cc1`, the inhibition of ligand binding by setting is: (at 10 µM) 58% (inactive); (binding inhibition, at 0.1 µM) 18%.

Regarding `CCn1c2ccccc2c2cc(NC(=O)CSc3nnc(-c4ccc(OC)cc4)n3N)ccc21`, the inhibition of ligand binding is, setting by setting: (at 10 µM) 53% (inactive); (binding inhibition, at 0.1 µM) 17%.

With `COc1ccc(NC(=O)C(NC(=O)c2ccc(=O)[nH]c2)c2ccc(C)cc2)cc1` (configuration not stated), the inhibition of ligand binding (at 10 µM) is 4% (inactive) and the inhibition of ligand binding (binding inhibition, at 0.1 µM) turned out to be 13%.

For the molecule `O=S(=O)(Nc1ncnc2sc3c(c12)CCC3)c1ccc2ccccc2c1`, the inhibition of ligand binding runs as follows: (at 10 µM) 28% (inactive); (binding inhibition, at 0.1 µM) 37%.

As to `C1CCC(c2nn3c(-c4n[nH]c5c4CCC5)nnc3s2)CC1`, the inhibition of ligand binding runs as follows: (at 10 µM) 20% (inactive); (binding inhibition, at 0.1 µM) 5%.

Regarding `O=c1nc2s/c(=C\c3ccco3)c(=O)n2nc1Cc1ccc(F)cc1`, the inhibition of ligand binding is 32% (inactive) (at 10 µM) and 61% (binding inhibition, at 0.1 µM).

In the case of `O=C(Cc1cccs1)Nc1nncs1`, the inhibition of ligand binding is, setting by setting: (at 10 µM) 33% (inactive); (binding inhibition, at 0.1 µM) 13%.

As to `O=C(c1cc2sccc2n1Cc1ccccc1)N1CCc2ccccc21`, the inhibition of ligand binding reads like this: (at 10 µM) 45% (inactive); (binding inhibition, at 0.1 µM) 20%.

As to `O=C(Nc1ccc(N2CCCC2)cc1)C(c1ccccc1)c1ccccc1`, the inhibition of ligand binding (at 10 µM) was 63% (inactive) and the inhibition of ligand binding (binding inhibition, at 0.1 µM) is 7%.

Turning to `CCOC(=O)C1=C(O)/C(=C\c2ccc(CNC(=O)C(=O)Nc3ccccc3)o2)N=C1C`, the inhibition of ligand binding was 24% (inactive) (at 10 µM) and 19% (binding inhibition, at 0.1 µM).

With `CCn1c(SCC(=O)N2CCOCC2)nc2oc3c(Cl)cc(Cl)cc3c(=O)c2c1=O`, the inhibition of ligand binding is, setting by setting: (at 10 µM) 22% (inactive); (binding inhibition, at 0.1 µM) 5%.

Turning to `NC(=O)c1ccsc1NC(=O)COC(=O)Cc1ccsc1`, the inhibition of ligand binding was 37% (inactive) (at 10 µM) and 29% (binding inhibition, at 0.1 µM).

Turning to `COc1cc(NC(=O)COc2ccc(-n3cnnn3)cc2)c(OC)cc1Cl`, the inhibition of ligand binding (at 10 µM) was 58% (inactive) and the inhibition of ligand binding (binding inhibition, at 0.1 µM) was 41%.

Regarding `O=C(C1c2ccccc2C(=O)N2CCc3ccccc3C12)N1CCN(Cc2ccccc2)CC1` (configuration not stated), the inhibition of ligand binding reads like this: (at 10 µM) 41% (inactive); (binding inhibition, at 0.1 µM) 12%.

`COc1ccc(-n2c(SCC(=O)Nc3nccs3)nc3sc4c(c3c2=O)CCN(C)C4)cc1`: the inhibition of ligand binding reads like this: (at 10 µM) 30% (inactive); (binding inhibition, at 0.1 µM) 24%.

Consider `COc1ccc2c(c1)C1C=CCC1C(c1cc3c(cc1Br)OCO3)N2` (configuration not stated), for which the inhibition of ligand binding runs as follows: (at 10 µM) 0% (inactive); (binding inhibition, at 0.1 µM) 10%.

Take `Cc1snc2sc(C(=O)c3ccc(Br)cc3)c(N)c12`: the inhibition of ligand binding by setting is: (at 10 µM) 48% (inactive); (binding inhibition, at 0.1 µM) 29%.

With `CC(=O)OC1CC(C)(C)N(OC(=O)c2ccc(N)cc2)C(C)(C)C1`, the inhibition of ligand binding was 6% (inactive) (at 10 µM) and 7% (binding inhibition, at 0.1 µM).

Turning to `Cn1c(SCc2cc(=O)n3cc(Br)ccc3n2)nnc1C1COc2ccccc2O1` (configuration not stated), the inhibition of ligand binding runs as follows: (at 10 µM) 19% (inactive); (binding inhibition, at 0.1 µM) 27%.

Turning to `Cc1[nH]c2ccc(-c3nnc(SCC(=O)c4ccccc4F)o3)cc2c1C`, the inhibition of ligand binding is, setting by setting: (at 10 µM) 43% (inactive); (binding inhibition, at 0.1 µM) 4%.

With `CCN1CCc2nc(NC(=O)Cc3ccc4c(c3)OCCO4)sc2C1`, the inhibition of ligand binding (at 10 µM) is 36% (inactive) and the inhibition of ligand binding (binding inhibition, at 0.1 µM) was 31%.

Take `O=C(Nc1ccc2nn(-c3ccccc3)nc2c1)c1ccc2c(c1)OCO2`: the inhibition of ligand binding is 15% (inactive) (at 10 µM) and 44% (binding inhibition, at 0.1 µM).

In the case of `O=C(Nc1ccc2oc(-c3ccc4ccccc4c3)nc2c1)c1cccs1`, the inhibition of ligand binding (at 10 µM) is 32% (inactive) and the inhibition of ligand binding (binding inhibition, at 0.1 µM) turned out to be 51%.

As for `COc1ccc(C2=NN(C(=O)c3cccnc3)C(c3ccccc3)C2)cc1` (configuration not stated), the inhibition of ligand binding runs as follows: (at 10 µM) 37% (inactive); (binding inhibition, at 0.1 µM) 30%.

As for `COc1ccc(C)cc1-n1nnnc1SCC(=O)NC(=O)NCc1ccco1`, the inhibition of ligand binding (at 10 µM) was 15% (inactive) and the inhibition of ligand binding (binding inhibition, at 0.1 µM) stood at 26%.

In the case of `O=C(Oc1ccc(-c2cnc3ccccc3n2)cc1)c1ccc(Br)o1`, the inhibition of ligand binding runs as follows: (at 10 µM) 58% (inactive); (binding inhibition, at 0.1 µM) 1%.

In the case of `CCN(CC)c1ccc(-c2nn3c(-c4ccccc4OC)nnc3s2)cc1`, the inhibition of ligand binding is 40% (inactive) (at 10 µM) and 25% (binding inhibition, at 0.1 µM).
